Results reported in PubChem BioAssay (NCATS).
Results filed as inconclusive are left out. The source made the active and inactive calls. Unless noted, calls come from the whole dose curve; as a rule, active = well fitted curve in the direction sought with a large enough effect; inconclusive = small, poorly fitted or top-dose-only effect, or another doubt; inactive = no such curve, though single readings can be large; an effect the other way counts as inactive or inconclusive.

How the values were obtained:
[1] = qHTS for differential inhibitors of proliferation of Plasmodium falciparum line GB4 (AID 1816); conditions: Potency: Plasmodium falciparum GB4 proliferation inhibition;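 note: parasite growth measured after 72 h incubation; 0% = vehicle DMSO and -100% = reference inhibitor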
[2] = qHTS for differential inhibitors of proliferation of Plasmodium falciparum line 3D7 (AID 1876);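 note: parasite growth measured after three days of culture; 0% = vehicle wells and -100% = reference inhibitor wells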
[3] = qHTS for differential inhibitors of proliferation of Plasmodium falciparum line D10 (AID 1877);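 note: parasites grown with compound for 72 h before DNA staining; plate controls were vehicle wells for no effect and reference inhibitor wells for full effect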
[4] = qHTS for differential inhibitors of proliferation of Plasmodium falciparum line Dd2 (AID 1882); conditions: Potency: Plasmodium falciparum Dd2 proliferation inhibition;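 note: series mostly up to about 29 µM; plate controls were DMSO vehicle for no effect and 0.29 µM artemisinin for full effect; nearly all actives have a fitted effect of over 65% in size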
Outline: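 Dd2-infected erythrocytes (0.3% parasitemia, 2.5% hematocrit final) incubated with compound 72 h at 37 C, 5% CO2; lysed with saponin/Triton buffer containing SYBR Green I, incubated overnight in the dark, then read by fluorescence (485/535 nm). Normalized to 0.29 uM artemisinin and DMSO.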

[5] = qHTS for differential inhibitors of proliferation of Plasmodium falciparum line W2 (AID 1883); conditions: Potency: Plasmodium falciparum W2 proliferation inhibition;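 note: parasites grown with compound for 72 h before lysis and staining; 0% = vehicle wells and -100% = control inhibitor wells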
[6] = qHTS for differential inhibitors of proliferation of Plasmodium falciparum line HB3 (AID 1886); conditions: Potency: Plasmodium falciparum HB3 proliferation inhibition;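 note: parasites grown with compound for 72 h before SYBR Green readout; plate controls were vehicle for no effect and reference inhibitor for full effect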
[7] = qHTS Assay for Modulators of Human Peripheral Myelin Protein 22 (PMP22) Expression/Activity (AID 1967; active = well fitted curve in the direction sought with a large enough effect in the signal ratio; the % refers to the signal ratio;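 note: 0% = untreated cells and 100% end not stated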)
Outline: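 Readout is the corrected green/red luminescence ratio after 24 h compound exposure, normalised to untreated cells (0%). Engineered MSC80 mouse Schwann cells express green luciferase from the mouse Pmp22 promoter and red luciferase from EF-alpha as internal control.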

[8] = target: Ferritin light chain (Equus caballus) (UniProt P02791); assay: qHTS Validation Assay for Identification of Novel General Anesthetics (AID 2323); note: series mostly up to about 77 µM; % is set by controls: 0 for no effect and ±100 for the full control effect
Ferritin light chain (Equus caballus), sequence (P02791 2-175 limits assumed): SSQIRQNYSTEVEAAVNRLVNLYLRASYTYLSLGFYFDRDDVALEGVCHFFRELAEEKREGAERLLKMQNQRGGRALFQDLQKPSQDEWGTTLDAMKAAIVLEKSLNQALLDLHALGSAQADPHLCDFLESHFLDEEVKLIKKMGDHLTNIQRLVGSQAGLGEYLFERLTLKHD
Outline: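 Competitive displacement of the profluorescent anesthetic 1-AMA (50% saturated, PBS) from 10 uM apoferritin, 10 min, room temperature. Activity is normalized 380/535 nm fluorescence; concentration-response fitted with a four-parameter Hill equation.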

[9] = target: ATP-dependent DNA helicase Q1 (Homo sapiens) (UniProt P46063); assay: qHTS Validation Assay for Inhibitors of RecQ-Like Dna Helicase 1 (RECQ1) (AID 2353);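 note: plate controls were DMSO vehicle for no effect and enzyme-free control for full effect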
Outline: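 50 nM RECQ1T1 preincubated 15 min with compound in Tris pH 8.0 buffer with MgCl2, DTT, Tween-20 and 2.5 ug/ml poly(dI-dC); started with 200 nM TAMRA/BHQ-2 forked duplex and 2 mM ATP. Unwinding read as fluorescence (525/598 nm), two reads 2 h apart.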

[10] = target: RecQ-like DNA helicase BLM (Homo sapiens) (UniProt P54132); assay: qHTS Validation Assay for Inhibitors of Bloom's syndrome helicase (BLM) (AID 2364);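 note: plate controls were DMSO vehicle for no effect and enzyme-free control for full effect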
RecQ-like DNA helicase BLM (Homo sapiens), sequence (P54132 whole entry, looked up): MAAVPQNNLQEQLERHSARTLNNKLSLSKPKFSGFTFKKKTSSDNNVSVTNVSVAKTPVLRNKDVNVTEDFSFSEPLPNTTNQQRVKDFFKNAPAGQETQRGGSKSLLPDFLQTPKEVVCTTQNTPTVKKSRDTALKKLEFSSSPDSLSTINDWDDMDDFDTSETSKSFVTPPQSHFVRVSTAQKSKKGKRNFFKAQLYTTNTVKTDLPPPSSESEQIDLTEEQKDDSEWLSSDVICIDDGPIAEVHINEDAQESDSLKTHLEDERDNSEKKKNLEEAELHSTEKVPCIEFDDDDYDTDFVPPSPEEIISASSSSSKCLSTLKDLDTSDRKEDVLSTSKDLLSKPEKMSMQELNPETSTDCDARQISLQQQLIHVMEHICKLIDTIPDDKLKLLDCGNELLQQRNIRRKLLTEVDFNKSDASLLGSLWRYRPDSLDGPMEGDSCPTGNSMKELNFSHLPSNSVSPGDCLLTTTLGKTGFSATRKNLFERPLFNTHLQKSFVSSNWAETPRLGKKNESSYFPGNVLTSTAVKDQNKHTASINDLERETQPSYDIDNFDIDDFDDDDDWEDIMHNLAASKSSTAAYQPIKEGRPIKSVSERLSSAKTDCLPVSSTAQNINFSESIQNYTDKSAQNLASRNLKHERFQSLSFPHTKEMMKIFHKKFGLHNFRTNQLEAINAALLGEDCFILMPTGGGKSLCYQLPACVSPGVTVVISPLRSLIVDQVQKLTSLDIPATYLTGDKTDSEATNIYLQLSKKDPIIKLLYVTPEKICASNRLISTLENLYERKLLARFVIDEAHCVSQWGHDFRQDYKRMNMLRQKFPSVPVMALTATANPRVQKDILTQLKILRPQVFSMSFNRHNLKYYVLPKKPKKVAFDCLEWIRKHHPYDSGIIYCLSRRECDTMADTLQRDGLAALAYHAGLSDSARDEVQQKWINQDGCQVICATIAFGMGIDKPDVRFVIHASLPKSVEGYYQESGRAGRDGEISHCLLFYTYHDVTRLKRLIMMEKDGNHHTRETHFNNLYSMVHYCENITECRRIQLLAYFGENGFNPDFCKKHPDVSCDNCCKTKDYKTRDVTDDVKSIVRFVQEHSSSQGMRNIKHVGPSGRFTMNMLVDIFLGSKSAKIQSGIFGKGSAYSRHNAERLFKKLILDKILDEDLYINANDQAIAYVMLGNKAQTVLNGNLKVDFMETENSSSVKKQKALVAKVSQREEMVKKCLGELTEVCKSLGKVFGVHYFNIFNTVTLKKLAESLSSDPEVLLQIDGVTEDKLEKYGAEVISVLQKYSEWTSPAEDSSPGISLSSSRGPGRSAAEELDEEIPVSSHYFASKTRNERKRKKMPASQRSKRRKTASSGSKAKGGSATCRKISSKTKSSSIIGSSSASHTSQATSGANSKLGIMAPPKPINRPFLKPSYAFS
Outline: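 50 nM BLM preincubated 15 min at room temperature with compound in pH 8.0 Tris buffer containing 2.5 ug/ml poly(dI-dC); started with 200 nM TAMRA/BHQ-2 forked duplex and 2 mM ATP (final). Unwinding read as TAMRA fluorescence increase, two reads 2 h apart.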

[11] = Validation screen for small molecules that induce DNA re-replication in MCF 10A normal breast cells (AID 463097); note: 0% is about no effect; nearly all actives have a fitted effect of over 60% in size
Outline: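 Read-out is Hoechst total nuclear intensity by fluorescence scanning imager, flagging increased high-DNA-content nuclei. Compounds were incubated with MCF 10A cells for 48 hr (37 C, 5% CO2) before 40 min staining.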

[12] = Quantitative high throughput screen for delayed death inhibitors of the malarial parasite plastid, 96 hour incubation (AID 488745); note: series mostly up to about 29 µM; % is set by controls: 0 for no effect and ±100 for the full control effect; nearly all actives have a fitted effect of over 70% in size
Outline: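 Luciferase-expressing P. falciparum in erythrocytes (2% hematocrit, 0.1% parasitemia) incubated with compound for 96 h at 37 C, 5% CO2, in RPMI 1640 with 0.5% Albumax. Growth inhibition read as decreased luminescence.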

[13] = Quantitative high throughput screen for delayed death inhibitors of the malarial parasite plastid, 48 hour incubation (AID 488752); note: % is set by controls: 0 for no effect and ±100 for the full control effect; nearly all actives have a fitted effect of over 65% in size
Outline: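 Erythrocytes infected with firefly luciferase-expressing P. falciparum (2% hematocrit, 0.1% parasitemia) cultured with compound for 48 h at 37 C, 5% CO2, in RPMI 1640/0.5% Albumax. Growth inhibition read as loss of luminescence.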

[14] = target: M-phase phosphoprotein 8 (Homo sapiens) (UniProt Q99549); assay: qHTS Validation Assay for Inhibitors for MPP8 Chromodomain Interactions with Methylated Histone Tails (AID 488949);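 note: AlphaScreen signal from MPP8 chromodomain bound to biotinylated H3K9me3 peptide; top concentration of the series differs between compounds; % is set by controls: 0 for no effect and ±100 for the full control effect; nearly all actives have a fitted effect of over 55% in size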
M-phase phosphoprotein 8 (Homo sapiens), sequence (Q99549 whole entry, looked up): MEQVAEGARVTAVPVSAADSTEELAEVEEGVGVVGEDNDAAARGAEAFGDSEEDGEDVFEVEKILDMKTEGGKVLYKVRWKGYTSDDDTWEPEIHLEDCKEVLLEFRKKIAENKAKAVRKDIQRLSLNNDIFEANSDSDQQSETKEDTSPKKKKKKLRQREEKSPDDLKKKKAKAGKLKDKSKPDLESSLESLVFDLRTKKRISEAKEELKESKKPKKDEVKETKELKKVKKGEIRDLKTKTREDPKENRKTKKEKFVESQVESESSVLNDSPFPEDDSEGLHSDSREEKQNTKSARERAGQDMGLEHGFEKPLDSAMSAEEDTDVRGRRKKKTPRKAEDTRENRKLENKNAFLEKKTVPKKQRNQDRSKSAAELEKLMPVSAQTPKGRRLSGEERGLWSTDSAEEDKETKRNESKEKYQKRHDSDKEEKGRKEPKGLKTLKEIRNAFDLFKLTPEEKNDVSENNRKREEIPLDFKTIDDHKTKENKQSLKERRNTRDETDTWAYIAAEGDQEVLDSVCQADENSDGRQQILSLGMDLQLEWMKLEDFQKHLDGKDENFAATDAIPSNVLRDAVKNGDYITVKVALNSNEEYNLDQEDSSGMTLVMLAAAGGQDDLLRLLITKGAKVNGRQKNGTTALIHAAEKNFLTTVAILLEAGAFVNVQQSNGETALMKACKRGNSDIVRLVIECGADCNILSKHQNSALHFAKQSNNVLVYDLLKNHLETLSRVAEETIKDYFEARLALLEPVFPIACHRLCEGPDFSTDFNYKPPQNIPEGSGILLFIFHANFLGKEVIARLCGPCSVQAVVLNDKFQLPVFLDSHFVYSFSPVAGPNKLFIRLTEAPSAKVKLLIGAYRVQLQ
Outline: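 AlphaScreen proximity signal from streptavidin donor and Ni-chelate acceptor beads (10 ug/mL each) reported binding of MPP8 to trimethyl-K9 H3(1-18) peptide, both at 50 nM. The complex formed 30 min before a 30 min compound exposure at room temperature, in PBS pH 7.4.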

[15] = target: Transient receptor potential cation channel subfamily V member 1 (Homo sapiens) (UniProt Q8NER1); assay: HTS Assay for Compounds that Act as Enhancers of the Vanilloid Receptor 1 (AID 488979); note: 0% is about no effect
Transient receptor potential cation channel subfamily V member 1 (Homo sapiens), sequence (Q8NER1 whole entry, looked up): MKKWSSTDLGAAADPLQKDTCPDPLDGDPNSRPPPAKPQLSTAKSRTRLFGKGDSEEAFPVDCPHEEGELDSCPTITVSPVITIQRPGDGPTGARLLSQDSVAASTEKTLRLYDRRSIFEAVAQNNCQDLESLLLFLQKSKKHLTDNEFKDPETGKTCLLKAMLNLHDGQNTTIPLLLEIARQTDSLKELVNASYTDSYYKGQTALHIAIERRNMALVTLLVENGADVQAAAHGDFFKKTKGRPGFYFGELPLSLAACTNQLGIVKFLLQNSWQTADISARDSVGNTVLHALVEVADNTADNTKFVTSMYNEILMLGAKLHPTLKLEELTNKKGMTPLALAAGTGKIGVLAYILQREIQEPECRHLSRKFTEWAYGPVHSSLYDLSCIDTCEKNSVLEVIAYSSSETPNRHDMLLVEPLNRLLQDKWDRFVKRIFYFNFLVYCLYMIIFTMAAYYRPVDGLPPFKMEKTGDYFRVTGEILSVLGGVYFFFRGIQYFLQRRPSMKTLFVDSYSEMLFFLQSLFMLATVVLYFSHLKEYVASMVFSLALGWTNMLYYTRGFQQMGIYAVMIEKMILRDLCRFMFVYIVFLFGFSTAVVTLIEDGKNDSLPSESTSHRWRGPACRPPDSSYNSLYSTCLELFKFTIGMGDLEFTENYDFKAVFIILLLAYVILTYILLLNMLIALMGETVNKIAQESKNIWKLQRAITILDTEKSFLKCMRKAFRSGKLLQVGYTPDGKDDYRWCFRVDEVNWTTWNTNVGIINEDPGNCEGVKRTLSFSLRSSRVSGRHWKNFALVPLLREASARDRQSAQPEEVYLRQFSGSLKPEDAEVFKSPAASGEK
Outline: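 TRPV1 cells loaded with Fluo-8 calcium dye; compound added and Ca2+ signal (ex 480/em 520 nm) followed 3 min, then capsaicin at EC20 added and read 2 more min to detect enhancement.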

[16] = target: Thyrotropin receptor (Homo sapiens) (UniProt P16473); assay: qHTS Assay for Antagonists of the Thyroid Stimulating Hormone Receptor (AID 488980); note: series mostly up to about 58 µM; 0% is about no effect
Thyrotropin receptor (Homo sapiens), sequence (P16473 whole entry, looked up): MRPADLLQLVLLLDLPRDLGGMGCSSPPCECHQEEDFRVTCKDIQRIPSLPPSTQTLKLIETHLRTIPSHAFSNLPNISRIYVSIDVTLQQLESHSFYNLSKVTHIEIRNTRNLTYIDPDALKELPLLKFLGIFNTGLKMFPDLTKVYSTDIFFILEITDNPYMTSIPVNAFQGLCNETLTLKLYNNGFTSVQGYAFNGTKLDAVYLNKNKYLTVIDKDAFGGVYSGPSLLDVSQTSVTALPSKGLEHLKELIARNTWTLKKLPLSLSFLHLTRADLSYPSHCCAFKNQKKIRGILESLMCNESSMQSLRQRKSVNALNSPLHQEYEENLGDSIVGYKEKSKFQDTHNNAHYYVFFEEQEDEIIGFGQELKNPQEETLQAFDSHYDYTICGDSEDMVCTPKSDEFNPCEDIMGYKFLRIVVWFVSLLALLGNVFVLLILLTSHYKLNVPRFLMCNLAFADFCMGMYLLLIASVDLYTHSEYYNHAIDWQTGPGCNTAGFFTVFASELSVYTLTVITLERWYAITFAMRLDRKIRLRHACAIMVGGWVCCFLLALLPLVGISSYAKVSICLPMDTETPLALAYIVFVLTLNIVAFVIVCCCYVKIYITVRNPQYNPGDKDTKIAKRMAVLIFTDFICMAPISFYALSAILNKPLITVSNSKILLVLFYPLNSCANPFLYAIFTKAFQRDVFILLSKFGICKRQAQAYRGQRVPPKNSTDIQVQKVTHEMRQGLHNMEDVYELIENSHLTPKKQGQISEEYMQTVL
Outline: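 Inhibition of cAMP raised by EC80 TSH (4 nM final) was read by HTRF, with lysate cAMP competing against cAMP-d2 for cryptate antibody after 30 min at room temperature. The cells were transfected HEK293 held in phosphodiesterase inhibitor RO 20-1724 at 70 uM.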

[17] = target: Thyrotropin-releasing hormone receptor (Homo sapiens) (UniProt P34981); assay: qHTS for Small Molecule Agonists and Allosteric Enhancers of Human TRH Receptor: Validation Screen for Agonists (AID 493127;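 active = calcium activation more than 3 SD above the typical response in the agonist read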; note: 0% is about no effect); conditions: TRH receptor agonist cell assay; at 2 µM; hits give high values
Thyrotropin-releasing hormone receptor (Homo sapiens), sequence (P34981 whole entry, looked up): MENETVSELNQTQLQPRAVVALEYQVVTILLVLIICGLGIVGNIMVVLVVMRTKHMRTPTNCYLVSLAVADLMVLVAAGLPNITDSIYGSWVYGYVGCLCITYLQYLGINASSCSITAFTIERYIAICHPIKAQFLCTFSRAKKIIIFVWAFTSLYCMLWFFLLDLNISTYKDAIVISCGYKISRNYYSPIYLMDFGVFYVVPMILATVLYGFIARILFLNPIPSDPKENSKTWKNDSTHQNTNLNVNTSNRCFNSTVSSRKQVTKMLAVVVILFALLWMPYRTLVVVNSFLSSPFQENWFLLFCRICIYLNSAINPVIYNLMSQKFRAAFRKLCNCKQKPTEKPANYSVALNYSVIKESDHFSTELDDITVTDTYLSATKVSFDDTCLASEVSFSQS
Outline: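 TRHR cells loaded with fluo-8 calcium dye; FDSS kinetic fluorescence (Ex 480/Em 530) read at 1 s/cycle after 23 nL compound addition. Agonist-mode calcium response recorded before the 10 nM TRH (EC20) addition.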

[18] = target: Galactokinase (Homo sapiens) (UniProt P51570); assay: qHTS Validation Assay for Inhibitors of Human Galactokinase (GALK) (AID 493189); note: 0% is about no effect
Galactokinase (Homo sapiens), sequence (P51570 whole entry, looked up): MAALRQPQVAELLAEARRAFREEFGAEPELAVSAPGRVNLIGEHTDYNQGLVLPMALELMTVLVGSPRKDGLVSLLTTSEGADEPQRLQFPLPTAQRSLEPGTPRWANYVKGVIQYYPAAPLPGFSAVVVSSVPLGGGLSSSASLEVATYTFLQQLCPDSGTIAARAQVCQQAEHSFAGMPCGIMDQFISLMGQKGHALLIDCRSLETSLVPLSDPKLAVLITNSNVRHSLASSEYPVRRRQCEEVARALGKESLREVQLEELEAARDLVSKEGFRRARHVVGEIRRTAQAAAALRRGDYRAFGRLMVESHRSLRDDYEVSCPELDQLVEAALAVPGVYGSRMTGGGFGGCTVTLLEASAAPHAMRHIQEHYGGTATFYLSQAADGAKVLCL
Outline: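 Inhibition was measured as remaining ATP, detected by luciferase luminescence after a 1 h room-temperature reaction. Final conditions: 5 nM GALK, 100 uM galactose, 35 uM ATP, pH 8.0 HEPES buffer.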

[19] = Validation screen for small molecules that induce DNA re-replication in SW480 colon adenocarcinoma cells (AID 504364); note: 0% is about no effect
Outline: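 SW480 cells (250/well) exposed 48 h at 37 C, 5% CO2, then Hoechst-stained 40 min. Nuclear DNA content imaged by fluorescence scanning (405 nm excitation, 500-530 nm emission); re-replication scored as increased nuclei with elevated intensity.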

O=S(=O)(O)C1CCNCC1
inactive: Potency [1] | Potency [2] | Potency [3] | Potency [4] | Potency [5] | Potency [6] | outcome [7] | outcome [8] | outcome [9] | Potency [10] | Potency [11] | Potency [12] | Potency [13] | Potency [14] | outcome [15] | outcome [16] | activation [17] 0.125% | outcome [18] | Potency [19]
